Experimental data: PubChem BioAssay
Results filed as inconclusive are left out. Activity calls are given as the source filed them. Unless noted, how the calls were made is not given here.

Key:
[1] = rapamycin-like changes in RPL19A-GFP expression – cell-based, S. cerevisiae, multiplex flow cytometry, primary screen (AID 1862; in the data active means percent of DMSO control GFP below about 86%;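 further: lower values mimic rapamycin by blocking the RPL19A rise seen in DMSO cells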); conditions: S. cerevisiae RPL19A-GFP strain, flow cytometry fluorescence, 3 h; at 10 µM; stronger effect = lower value
[2] = TOR pathway GLN3 branch reporter MEP2-GFP changes – S. cerevisiae, multiplex flow cytometry, primary screen (AID 1867;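 active means GFP response, as percent of the DMSO control, above the screen-wide mean plus 3 SD, about 139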;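 further: median GFP channel fluorescence of barcode-gated MEP2-GFP cells measured by flow cytometry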); conditions: S. cerevisiae MEP2-GFP strain, 3 h, at 10 µM, stronger effect = higher value
[3] = TOR pathway RTG branch CIT2 reporter changes – S. cerevisiae, GFP fusion, multiplex flow cytometry, primary screen (AID 1870;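 active means percent response above a set limit, the screen-wide mean plus 3 SD, cut at about 130% in these data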;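 further: barcoded CIT2-GFP strain pooled with four other GFP strains with rapamycin as positive control; median GFP fluorescence per well over plate mean of DMSO wells so 100% = DMSO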); conditions: S. cerevisiae CIT2-GFP expression, 3 h, at 10 µM, stronger effect = higher value
[4] = TOR pathway LAP4-GFP level changes – S. cerevisiae, multiplex flow cytometry, primary screen (AID 1873;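 active means GFP signal, as percent of the solvent control, above the screen mean plus 3 SD, about 149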); conditions: S. cerevisiae LAP4-GFP expression, 3 h, at 10 µM, stronger effect = higher value
[5] = yeast AGP1-GFP level changes, GLN3 branch – cell-based, multiplex flow cytometry, S. cerevisiae, primary screen (AID 1887;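 active means GFP signal above the screen-wide mean plus 3 SD, that is over about 124.5% of the solvent control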;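 further: AGP1-GFP fusion strain of S. cerevisiae within a five-strain barcoded multiplex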); conditions: 3 h, at 10 µM, stronger effect = higher value
[6] = reduced mouse 2C T cell binding to pMHC/ICAM-1 vesicles – MLPCN validation set, flow cytometry, LFA-1/ICAM-1 modulator project, pilot screen (AID 2523;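 active means response below a set limit, under 55% cells CD8-positive and vesicle-bound, and CD8 cells' 90th-percentile brightness under 279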;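 on vesicle binding response: mean PE anti-B7-1 fluorescence of CD8+ cells relative to row control; 100% = QL9-loaded vesicles with DMSO vehicle in the same plate row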); conditions: 2C mouse CD8+ T cells, at 7 µM, stronger effect = lower value; double positive events: measured here: CD8+/vesicle+ event percentage
[7] = molecular target: Integrin beta-1 (Homo sapiens) + Integrin alpha-4 (Homo sapiens) (UniProt P13612+P05556); experiment: alpha4beta1 integrin LIBS antibody binding reduction – U937 cells, HUTS-21 mAb, flow cytometry, validation set, VLA-4 allosteric modulator project, pilot screen (AID 2674;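 active means inhibition above 50%, about 3 SD of the validation set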;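 further: antibody binding induced by the VLA-4 ligand LDV present at three times its Kd; 0% = LDV ligand with antibody and no compound and 100% = antibody without LDV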); conditions: HUTS-21 LIBS mAb binding, at 6.7 µM, stronger effect = higher value
Integrin beta-1 (Homo sapiens) + Integrin alpha-4 (Homo sapiens), sequence (P05556 whole entry, looked up): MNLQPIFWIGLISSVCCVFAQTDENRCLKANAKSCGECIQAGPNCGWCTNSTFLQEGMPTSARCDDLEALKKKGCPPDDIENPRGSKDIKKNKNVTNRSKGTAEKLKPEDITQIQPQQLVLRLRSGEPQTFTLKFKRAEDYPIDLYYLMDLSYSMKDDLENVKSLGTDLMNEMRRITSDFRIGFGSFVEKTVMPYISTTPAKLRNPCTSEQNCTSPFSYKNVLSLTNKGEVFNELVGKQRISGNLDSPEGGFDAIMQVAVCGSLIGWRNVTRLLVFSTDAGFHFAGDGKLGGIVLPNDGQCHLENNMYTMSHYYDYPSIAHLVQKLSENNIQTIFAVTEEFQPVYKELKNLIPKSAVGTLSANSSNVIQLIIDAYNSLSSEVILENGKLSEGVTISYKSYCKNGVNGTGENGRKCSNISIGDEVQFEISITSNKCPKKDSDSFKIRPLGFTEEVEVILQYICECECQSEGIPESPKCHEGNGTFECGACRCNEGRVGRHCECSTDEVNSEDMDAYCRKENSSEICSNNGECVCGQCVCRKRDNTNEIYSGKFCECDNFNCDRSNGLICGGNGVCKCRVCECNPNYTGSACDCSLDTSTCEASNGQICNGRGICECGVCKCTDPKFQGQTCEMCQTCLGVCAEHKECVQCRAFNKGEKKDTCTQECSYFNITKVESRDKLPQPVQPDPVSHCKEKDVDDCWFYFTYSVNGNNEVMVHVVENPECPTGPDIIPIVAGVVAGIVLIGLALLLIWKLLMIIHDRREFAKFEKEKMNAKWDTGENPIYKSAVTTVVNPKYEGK
Integrin beta-1 (Homo sapiens) + Integrin alpha-4 (Homo sapiens), sequence (P13612 whole entry, looked up): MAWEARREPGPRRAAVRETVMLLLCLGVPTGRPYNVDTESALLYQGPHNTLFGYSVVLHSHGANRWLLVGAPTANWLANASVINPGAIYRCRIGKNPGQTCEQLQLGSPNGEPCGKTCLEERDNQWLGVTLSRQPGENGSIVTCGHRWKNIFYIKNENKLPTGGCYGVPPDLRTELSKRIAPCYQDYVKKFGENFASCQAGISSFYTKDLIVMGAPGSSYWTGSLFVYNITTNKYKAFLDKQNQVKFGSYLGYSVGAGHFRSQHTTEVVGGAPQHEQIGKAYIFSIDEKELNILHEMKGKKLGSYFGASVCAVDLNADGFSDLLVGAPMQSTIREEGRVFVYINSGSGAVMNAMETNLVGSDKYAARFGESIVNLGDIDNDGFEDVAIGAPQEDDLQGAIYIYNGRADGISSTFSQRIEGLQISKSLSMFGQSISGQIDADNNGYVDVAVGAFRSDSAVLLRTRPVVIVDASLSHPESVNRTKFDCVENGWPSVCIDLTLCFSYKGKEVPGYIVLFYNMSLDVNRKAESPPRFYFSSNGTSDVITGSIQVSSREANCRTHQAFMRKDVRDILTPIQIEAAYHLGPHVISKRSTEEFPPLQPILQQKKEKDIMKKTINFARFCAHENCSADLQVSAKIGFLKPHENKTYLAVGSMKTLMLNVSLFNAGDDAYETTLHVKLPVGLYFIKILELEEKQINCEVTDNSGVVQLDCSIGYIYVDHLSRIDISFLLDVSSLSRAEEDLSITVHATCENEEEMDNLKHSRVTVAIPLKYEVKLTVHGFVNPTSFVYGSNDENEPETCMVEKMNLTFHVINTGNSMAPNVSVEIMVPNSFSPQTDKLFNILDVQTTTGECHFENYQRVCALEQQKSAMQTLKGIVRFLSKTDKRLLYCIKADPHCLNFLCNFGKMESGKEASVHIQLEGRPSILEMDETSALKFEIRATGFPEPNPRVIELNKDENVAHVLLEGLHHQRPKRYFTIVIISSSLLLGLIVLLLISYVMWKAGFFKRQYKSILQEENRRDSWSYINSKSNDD

[8] = molecular target: Beta-adrenergic receptor kinase 1 (Homo sapiens) (UniProt P25098); experiment: GRK2 binders displacing RNA aptamer, biochemical, validation, human GRK2, bead flow cytometry (AID 488806;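 active means aptamer binding inhibition above 30%, about 3 SD of noise from non-fluorescent compounds; inactive means inhibition at or below 30%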); conditions: bead-bound GRK2, FAM-aptamer displacement, at 10 µM, stronger effect = higher value
Beta-adrenergic receptor kinase 1 (Homo sapiens), sequence (P25098 whole entry, looked up): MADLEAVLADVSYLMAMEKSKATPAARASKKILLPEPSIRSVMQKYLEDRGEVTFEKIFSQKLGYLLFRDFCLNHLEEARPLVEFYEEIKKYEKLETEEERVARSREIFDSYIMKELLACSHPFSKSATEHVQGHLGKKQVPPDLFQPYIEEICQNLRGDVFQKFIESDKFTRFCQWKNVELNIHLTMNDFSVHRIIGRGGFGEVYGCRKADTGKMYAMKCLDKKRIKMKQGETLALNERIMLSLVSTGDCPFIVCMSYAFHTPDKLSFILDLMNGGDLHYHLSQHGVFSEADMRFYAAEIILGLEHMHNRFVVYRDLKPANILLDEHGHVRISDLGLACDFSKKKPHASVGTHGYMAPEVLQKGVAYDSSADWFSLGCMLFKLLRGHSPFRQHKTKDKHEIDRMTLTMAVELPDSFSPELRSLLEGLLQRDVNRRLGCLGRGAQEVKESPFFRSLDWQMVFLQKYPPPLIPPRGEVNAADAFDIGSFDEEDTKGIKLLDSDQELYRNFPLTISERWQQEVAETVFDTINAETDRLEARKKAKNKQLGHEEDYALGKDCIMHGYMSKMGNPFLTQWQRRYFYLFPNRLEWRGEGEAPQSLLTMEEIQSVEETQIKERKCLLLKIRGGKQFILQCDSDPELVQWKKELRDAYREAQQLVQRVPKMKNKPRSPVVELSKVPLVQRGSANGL

[9] = molecular target: Beta-2 adrenergic receptor (Homo sapiens) (UniProt P07550); experiment: agonist-induced loss of surface beta2AR – cell-based, FAP fluorogen, flow cytometry, validation set, pilot screen (AID 504459;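 active means percent response above 42, roughly 3 SD of non-fluorescent test compounds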;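 further: agonist-driven loss of surface beta2AR via internalization measured by FAP dye flow cytometry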); conditions: Am2.2-beta2AR cells, at 10 µM, stronger effect = higher value
Beta-2 adrenergic receptor (Homo sapiens), sequence (P07550 whole entry, looked up): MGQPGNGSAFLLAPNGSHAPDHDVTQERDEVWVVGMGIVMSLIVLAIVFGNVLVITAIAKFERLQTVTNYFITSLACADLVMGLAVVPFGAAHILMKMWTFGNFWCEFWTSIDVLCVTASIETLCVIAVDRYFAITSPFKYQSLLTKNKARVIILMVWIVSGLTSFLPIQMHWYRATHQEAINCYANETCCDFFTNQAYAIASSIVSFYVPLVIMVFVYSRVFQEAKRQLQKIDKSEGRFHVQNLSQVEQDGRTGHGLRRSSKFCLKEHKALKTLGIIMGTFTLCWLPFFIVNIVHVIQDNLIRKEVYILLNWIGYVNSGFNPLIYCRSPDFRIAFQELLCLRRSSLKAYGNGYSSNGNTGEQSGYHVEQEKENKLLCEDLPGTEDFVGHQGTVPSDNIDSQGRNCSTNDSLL

[10] = molecular target: AP-2 complex subunit beta (Homo sapiens) (UniProt P63010); experiment: beta-arrestin/AP2 interaction blockers – biochemical, validation set, GST-AP2 beads, flow cytometry, pilot screen (AID 504541;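 active means inhibition above 54%, about 3 SD of non-fluorescent compounds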;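 further: AP2 carries R879A mutation and is captured from E. coli lysate; bead-bound FITC arrestin peptide fluorescence measuring arrestin peptide binding to AP2; 0% = DMSO wells and 100% = excess unlabeled arrestin peptide control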); conditions: FITC arrestin peptide, at 10 µM, stronger effect = higher value
AP-2 complex subunit beta (Homo sapiens), sequence (P63010 whole entry, looked up, one chain of several): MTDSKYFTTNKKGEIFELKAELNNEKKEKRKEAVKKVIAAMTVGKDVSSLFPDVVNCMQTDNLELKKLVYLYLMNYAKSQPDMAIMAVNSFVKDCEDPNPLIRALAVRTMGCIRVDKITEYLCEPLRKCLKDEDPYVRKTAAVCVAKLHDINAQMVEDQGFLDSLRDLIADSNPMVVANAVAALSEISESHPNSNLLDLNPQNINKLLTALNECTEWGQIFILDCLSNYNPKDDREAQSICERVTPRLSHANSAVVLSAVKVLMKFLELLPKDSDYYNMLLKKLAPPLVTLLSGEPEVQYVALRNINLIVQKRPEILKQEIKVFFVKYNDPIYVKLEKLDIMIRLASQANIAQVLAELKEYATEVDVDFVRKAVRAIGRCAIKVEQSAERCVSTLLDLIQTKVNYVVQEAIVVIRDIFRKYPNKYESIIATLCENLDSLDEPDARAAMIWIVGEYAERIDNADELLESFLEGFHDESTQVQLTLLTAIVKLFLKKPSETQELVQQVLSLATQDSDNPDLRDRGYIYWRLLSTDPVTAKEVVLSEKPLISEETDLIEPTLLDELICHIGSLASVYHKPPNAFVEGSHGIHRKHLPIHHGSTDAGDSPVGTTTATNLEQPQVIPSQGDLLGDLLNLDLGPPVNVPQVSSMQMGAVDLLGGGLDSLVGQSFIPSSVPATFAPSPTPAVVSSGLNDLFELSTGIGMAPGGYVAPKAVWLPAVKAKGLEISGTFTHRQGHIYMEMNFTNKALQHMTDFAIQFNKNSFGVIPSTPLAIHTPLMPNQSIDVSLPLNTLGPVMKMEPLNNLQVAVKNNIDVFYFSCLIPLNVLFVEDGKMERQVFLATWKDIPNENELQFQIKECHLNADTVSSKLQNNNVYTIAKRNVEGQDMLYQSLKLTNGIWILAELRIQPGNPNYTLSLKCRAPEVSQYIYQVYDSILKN

[11] = cytosolic pH regulators acting via V-ATPase – S. cerevisiae, pHLuorin, HTS validation (AID 504600; in the data active means response above about 15%;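 further: plate controls were DMSO for no effect and reference compound for full effect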); conditions: V-ATPase proton transport, at 10 µM, stronger effect = higher value
[12] = system: anti-desmoglein-3 scFv antibody binding to human DSG3; experiment: blockers of pathogenic pemphigus antibody–desmoglein-3 binding – biochemical, validation compound set, bead-based, flow cytometry, pilot screen (AID 588368;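 active means binding below the plate cutoff, the plate median minus 3 SD, with a reading above zero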;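 further: signal is the median channel fluorescence of bead-bound GFP antibody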); conditions: Protein G beads, DSG3-Fc, scFv-GFP binding, at 10 µM, stronger effect = lower value
[13] = system: Botulinum neurotoxin type F light chain protease (Clostridium botulinum); experiment: Clostridium botulinum type F light chain protease inhibitors, microsphere substrate cleavage, validation (AID 588459); conditions: multiplex microsphere protease substrate cleavage assay, flow cytometry; at 10 µM; stronger effect = higher value
[14] = molecular target: Botulinum neurotoxin type A (Clostridium botulinum) (UniProt P0DPI0); experiment: BoNT/A light chain protease inhibitors, biochemical, multiplex microsphere flow cytometry, validation set (AID 588460); conditions: at 10 µM, stronger effect = higher value
[15] = molecular target: Lethal factor (Bacillus anthracis) (UniProt P15917); experiment: Bacillus anthracis lethal factor inhibition, microsphere flow cytometry protease assay, validation at 10 µM (AID 588461); conditions: multiplex microsphere protease cleavage assay, stronger effect = higher value
[16] = Nile Red efflux blockade in pump-expressing yeast – validation compound set, multiplex, phenotypic, pilot screen (AID 588506;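 active means efflux inhibition above 0.42, the validation set average plus 4 SD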;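 further: Nile Red retained in cells so higher fluorescence means more efflux inhibition; 0 = negative control wells and 1 = enniatin B 25 µM full block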); conditions: S. cerevisiae pump-expressing triplex, Nile Red efflux flow cytometry; at 10 µM; stronger effect = higher value
[17] = molecular target: ATP-binding cassette sub-family B member 6 (Homo sapiens) (UniProt Q9NP58); experiment: blockers of ABCB6-driven porphyrin uptake – K562-ABCB6 cells, flow cytometry, validation set, pilot screen (AID 588550;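 active means inhibition above the screen-wide mean plus 3 SD, about 51%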;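 further: 0% = DMSO wells and 100% = benzethonium chloride 70 µM positive control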); conditions: K562-ABCB6 porphyrin accumulation, 1 h, at 10 µM, stronger effect = higher value
ATP-binding cassette sub-family B member 6 (Homo sapiens), sequence (Q9NP58 whole entry, looked up): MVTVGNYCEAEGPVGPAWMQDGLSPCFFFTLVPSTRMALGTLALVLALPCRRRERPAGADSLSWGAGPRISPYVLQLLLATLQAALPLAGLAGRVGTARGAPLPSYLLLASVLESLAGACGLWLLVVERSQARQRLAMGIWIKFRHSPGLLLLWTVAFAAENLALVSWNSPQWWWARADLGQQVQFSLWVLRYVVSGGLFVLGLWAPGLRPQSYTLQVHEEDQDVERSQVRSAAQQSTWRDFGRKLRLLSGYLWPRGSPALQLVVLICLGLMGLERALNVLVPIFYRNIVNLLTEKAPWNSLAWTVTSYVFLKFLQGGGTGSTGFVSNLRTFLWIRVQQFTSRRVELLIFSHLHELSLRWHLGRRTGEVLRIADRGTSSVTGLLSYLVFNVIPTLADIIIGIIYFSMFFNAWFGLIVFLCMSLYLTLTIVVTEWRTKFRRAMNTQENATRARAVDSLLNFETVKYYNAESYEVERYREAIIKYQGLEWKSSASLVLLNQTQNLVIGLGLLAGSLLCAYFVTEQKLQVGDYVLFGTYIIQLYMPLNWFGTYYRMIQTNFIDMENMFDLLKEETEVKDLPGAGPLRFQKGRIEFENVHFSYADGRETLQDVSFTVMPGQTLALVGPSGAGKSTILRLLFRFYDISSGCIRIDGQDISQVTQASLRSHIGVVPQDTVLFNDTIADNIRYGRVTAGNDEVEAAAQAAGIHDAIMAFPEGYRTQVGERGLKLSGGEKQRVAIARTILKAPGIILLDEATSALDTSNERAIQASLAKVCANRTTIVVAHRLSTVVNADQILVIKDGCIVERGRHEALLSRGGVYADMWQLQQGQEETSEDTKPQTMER

[18] = AML differentiation inducers, ER-HoxA9 marrow cells – cell-based, GFP/MAC1 double positive, flow cytometry, validation set, primary screen (AID 588685;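 active means differentiation response of at least 50%, scaled between solvent and reference control, from cells with both markers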;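 further: compound exposure lasts four days before antibody staining and flow analysis; 0% = DMSO wells and 100% = 5 µM fulvestrant positive control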); conditions: stronger effect = higher value
[19] = calorie-restriction mimetic ROS inhibitors, yeast – validation compound set, pilot screen (AID 2706;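 active means superoxide response below 65% of plate, a cut near 3 SD across the whole screen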;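 further: yeast exposed to compound for one week at 30 degrees C before staining; 100% = mean of all compound wells on the same plate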); conditions: S. cerevisiae aging, superoxide DHE fluorescence; at 10 µM; stronger effect = lower value

Row | Compound | percent of DMSO control GFP [1] | GFP response vs DMSO [2] | percent response of DMSO control [3] | GFP response vs DMSO [4] | GFP response, % of DMSO [5] | double positive events [6] [%] | vesicle binding response [6] | inhibition [7] | aptamer binding inhibition [8] | response [9] | inhibition [10] | response [11] | binding (% of control) [12] | inhibition [13] | inhibition [14] | inhibition [15] | efflux inhibition (fraction of control) [16] | inhibition [17] | differentiation response [18] | superoxide response (% of plate) [19]
1 | C[C@]12CCC(=O)C=C1CC[C@@H]1[C@@H]2CC[C@]2(C)C(=O)CC[C@@H]12 | 97.6% (inactive) | 95.1% (inactive) | 80.3% (inactive) | 106% (inactive) | 84.2% (inactive) | 66.1 | 210% (inactive) | 1.62% (inactive) | 1% (inactive) | -0.98% (inactive) | -7.92% (inactive) | -1.25% (inactive) | 99.8% (inactive) | -2.7% (inactive) | -2.1% (inactive) | -3.5% (inactive) | 0.05 (inactive) | 9% (inactive) | 11% (inactive) | –
2 | CCOC(=O)c1cc2c(cn1)[nH]c1ccccc12 | 98.4% (inactive) | 103% (inactive) | 103% (inactive) | 105% (inactive) | 94.5% (inactive) | 59.3 | 102% (inactive) | -7.79% (inactive) | 3% (inactive) | -5.72% (inactive) | -6.1% (inactive) | -1.17% (inactive) | 98.5% (inactive) | 2.3% (inactive) | 0.5% (inactive) | -1.3% (inactive) | -0.39 (inactive) | -6% (inactive) | -1.65% (inactive) | 96.2% (inactive)
3 | C[C@H]1CC[C@@]2(C)[C@@H](CC[C@@H]3[C@@H]2CC[C@]2(C)[C@@H](O)CC[C@@H]32)C1 | 99.9% (inactive) | 103% (inactive) | 92% (inactive) | 137% (inactive) | 102% (inactive) | 61 | 376% (inactive) | 6.4% (inactive) | 0% (inactive) | 8.67% (inactive) | -8.56% (inactive) | 1.08% (inactive) | 99.5% (inactive) | 2% (inactive) | 1.1% (inactive) | -4.7% (inactive) | -0.03 (inactive) | -3% (inactive) | -8.8% (inactive) | 97.5% (inactive)
4 | CC12CN3CC(C)(CN(C1)C3c1cccs1)C2O (centres undefined) | 105% (inactive) | 98.3% (inactive) | 109% (inactive) | 83.5% (inactive) | 104% (inactive) | 67 | 976% (inactive) | 4.73% (inactive) | 2% (inactive) | -7.61% (inactive) | 1.53% (inactive) | 1.19% (inactive) | 98% (inactive) | -2.4% (inactive) | -1.2% (inactive) | 7.5% (inactive) | -0.07 (inactive) | 0% (inactive) | 0.24% (inactive) | 106% (inactive)
5 | CCC1(c2ccccc2)C(=O)N(COC)C(=O)N(COC)C1=O | 102% (inactive) | 102% (inactive) | 103% (inactive) | 112% (inactive) | 112% (inactive) | 62.2 | 148% (inactive) | 10.8% (inactive) | 2% (inactive) | -14.8% (inactive) | 10.8% (inactive) | -4.18% (inactive) | 102% (inactive) | 2% (inactive) | -0.2% (inactive) | 0.4% (inactive) | 0.12 (inactive) | 4% (inactive) | 3.88% (inactive) | 109% (inactive)
6 | Cn1c(O)c(C=NCCc2c[nH]c3ccccc23)c(=O)n(C)c1=O | 100% (inactive) | 111% (inactive) | 97.7% (inactive) | 120% (inactive) | 110% (inactive) | 76.2 | 17400% (inactive) | 5.03% (inactive) | 5% (inactive) | -8.95% (inactive) | -3.21% (inactive) | 3.13% (inactive) | 96.8% (inactive) | -1.3% (inactive) | 1.4% (inactive) | -1.6% (inactive) | -0.06 (inactive) | 6% (inactive) | -23.2% (inactive) | 106% (inactive)
7 | COP(=O)(OC)C(O)C(Cl)(Cl)Cl (centres undefined) | 103% (inactive) | 98.3% (inactive) | 102% (inactive) | 99.9% (inactive) | 102% (inactive) | 62.8 | 230% (inactive) | 9.92% (inactive) | 3% (inactive) | -7.88% (inactive) | -9.07% (inactive) | 0.81% (inactive) | 97.9% (inactive) | -1% (inactive) | -0.6% (inactive) | -2.9% (inactive) | -0.17 (inactive) | -2% (inactive) | 12.9% (inactive) | 94.8% (inactive)
8 | COc1cc2c3cc1Oc1cc(ccc1O)C[C@@H]1c4c(cc(OC)c(O)c4Oc4ccc(cc4)C[C@H]3N(C)CC2)CCN1C | 88.2% (inactive) | 125% (inactive) | 107% (inactive) | 81.4% (inactive) | 90.5% (inactive) | 56.5 | 214% (inactive) | 7.43% (inactive) | 2% (inactive) | 17.5% (inactive) | 19.2% (inactive) | 1.91% (inactive) | 105% (inactive) | -3.1% (inactive) | -3% (inactive) | -7.1% (inactive) | 0.05 (inactive) | 10% (inactive) | -3.28% (inactive) | 92.4% (inactive)
